# PKA-R1A activ – activators of PKA-R1A holoenzyme, primary screen, biochemical, fluorescence polarization, Cy5-IP20, bovine R1A, mouse PKAc | cAMP-dependent protein kinase type I-alpha regulatory subunit (Bos taurus) + … | PKA-R1A dissociation; scaled: DMSO 0%, 113 µM cGMP 100% | activation, % at 11.4 µM | actives 0.083% (n = 340,000);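 active = percent activation above the mean of all tested compounds plus 3 SD, cut at about 19% in these data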;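 also: higher means more PKAc released from R1A so a rise in polarization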
# Rev-erbA mod – modulators of Rev-erb alpha DNA binding, primary screen, biochemical, FITC-DNA, fluorescence polarization, uHTS. Nuclear receptor subfamily 1 group D member 1 (Homo sapiens), P20393. AID 1259318, 2017. actives 0.79% (n = 370,000). Rev-erbα–FITC-DNA binding, 90 min. activity, % at 10 µM;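 active = activity above about 14%, limit read from the data; passing the limit was not always enough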;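 also: 0% = DMSO wells with 35 nM protein and 100% = DMSO wells with 750 nM protein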
# PG9 Ab binder – binders of HIV-1 gp120 antibody PG9, primary screen, biochemical, TR-FRET; HIV-1 gp120 / PG9 antibody interaction; actives 0.43% (n = 360,000); inhibition, % at 6.7 µM; TR-FRET gp120-PG9 antibody binding; in the data active = inhibition above about 8.5%
# PKA-R2B act – activators of PKA-R2B holoenzyme, primary screen, biochemical, fluorescence polarization, Cy5-IP20, human; cAMP-dependent protein kinase catalytic subunit beta (Homo sapiens) + cAMP-dependent …; PKA-R2B holoenzyme dissociation; R2B truncated from residue 108, S112A mutant; 0% DMSO only, 100% 113 µM cGMP; activation, % at 11.4 µM; actives 0.079% (n = 340,000); AID 504700, 2011;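 active = activation above a cutoff set at the mean over all compounds plus 3 SD, cut at about 18% in these data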;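 also: higher means more holoenzyme dissociation and a rise in polarization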
# Target sequence (P31323 whole entry, looked up, other chains not shown, the tested form may be a part): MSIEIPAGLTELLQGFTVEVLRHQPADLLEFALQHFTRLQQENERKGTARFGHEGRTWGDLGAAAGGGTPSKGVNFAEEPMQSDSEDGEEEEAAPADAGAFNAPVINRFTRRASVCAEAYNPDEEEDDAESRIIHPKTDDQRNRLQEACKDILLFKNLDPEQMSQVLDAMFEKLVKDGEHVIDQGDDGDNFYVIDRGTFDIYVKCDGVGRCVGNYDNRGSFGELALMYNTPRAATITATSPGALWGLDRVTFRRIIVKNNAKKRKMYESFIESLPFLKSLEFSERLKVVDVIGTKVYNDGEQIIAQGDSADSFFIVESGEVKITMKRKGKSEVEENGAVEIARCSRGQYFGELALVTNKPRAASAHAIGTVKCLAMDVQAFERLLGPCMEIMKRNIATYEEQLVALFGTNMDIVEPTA
# PG9 binder conf – binders of anti-gp120 antibody PG9, confirmation, biochemical, TR-FRET; shares compounds with PG9 Ab binder; TR-FRET PG9 antibody binding; inhibition, % at 6.7 µM; actives 90% (n = 1,500); AID 651571, 2012; in the data active = inhibition above about 9%
# PGV04 Ab binding – binders of control antibody PGV04, counter-screen for PG9 antibody binder project, biochemical, TR-FRET, distinct HIV envelope site; shares compounds with PG9 Ab binder; TR-FRET PGV04 antibody-gp120 binding; inhibition, % at 6.7 µM; actives 95% (n = 1,500); AID 651604, 2012; in the data active = inhibition above about 9.5%
# Rev-erbA confirm – modulators of Rev-erb alpha DNA binding, confirmation, biochemical, FITC-DNA, fluorescence polarization, single point | activation, % at 25 µM | 90 min | actives 61% (n = 3,000) | shares compounds with Rev-erbA mod;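 active = activation at or above a set limit, or at least 3 SD above the negative control mean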;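 also: 0% = 35 nM protein with DMSO and 100% = 750 nM protein high control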
# RORg DNA counter – modulation of RORgamma DNA binding, dose response, counter-screen for Rev-erb alpha modulator project, biochemical, fluorescence polarization, FITC-DNA; AID 1259320, 2017; IC50, µM; purified RORgamma protein-FITC-DNA binding; actives 8% (n = 910); shares compounds with Rev-erbA mod;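 active = Compounds whose fitted half-maximal concentration for disrupting protein-DNA binding is below 10 micromolar; the record names Rev-erb in its text, so the target is in doubt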
# An asterisk follows results filed as active; i = inactive; . = not tested or not shown. Only some compounds are listed: those with a hit (about 1.2% of all), similar ones and a draw of the others.
SMILES,PKA-R1A activ,Rev-erbA mod,PG9 Ab binder,PKA-R2B act,Rev-erbA confirm,others
C=CCN1CC[C@]23c4c5ccc(O)c4O[C@@H]2C(=O)CC[C@@]3(O)[C@H]1C5,.,-4,.,.,.,
O=[N+]([O-])c1ccc(N2CCCC2)c2ccncc12,-5,36*,-7,-5,35*,RORg DNA counter=>40
O=C1NC(=O)C(=Cc2ccc(N3CCOCC3)o2)C(=O)N1,3,30*,-6,-5,28*,
COc1cc2c(cc1OC)-c1c3c(cc4c1[C@@H](C2)N(C)CC4)OCO3,2,15*,-8,-17,-3,
C1=C(c2c[nH]c3ccccc23)CCN(Cc2ccccc2)C1,0,1,-1,10,.,
O=c1[nH]c(=O)n(Cc2ccc(F)cc2)c(O)c1C=Nc1ccc(Cl)cc1,7,125*,1,-11,9,
CC(C)CC(C)N (stereo unspecified),0,19*,-1,2,-3,
O=C(O)c1ccccc1-c1c2cc(Br)c(=O)cc-2oc2[c]([Hg])c(O)c(Br)cc12,.,118*,.,.,79*,
CC(C)CCn1c(=O)c(C(=O)Nc2ccccc2S(N)(=O)=O)c(O)c2ccccc21,5,29*,8,-1,21*,
COc1ccc2c(c1)[C@]13CCCC[C@H]1[C@H](C2)N(C)CC3,.,3,.,.,.,
Cc1ccc(-n2c(O)c(/C=N/c3ncc(Br)cc3Br)c(=O)[nH]c2=O)cc1,-1,131*,-1,-11,143*,RORg DNA counter=>40
CCOc1ccc(N=Cc2c(O)n(Cc3ccccc3)c(=S)[nH]c2=O)cc1,-1,41*,1,-11,10,
COc1cc2c(cc1OC)[C@@]13CCN4CC5=CCOC6CC(=O)N2C1[C@H]6[C@H]5C[C@H]43 (stereo partly specified),.,10,.,.,.,
Cc1ccc(/C=C2\C(=O)NC(=S)N(c3ccc(F)cc3)C2=O)o1,0,1,2,-1,.,
CCN(CC)c1ccc(/C=C2\C(=O)NC(=S)N(C)C2=O)o1,3,57*,-10,-13,62*,RORg DNA counter=>40
CCOC(=O)C1CCCN(c2ccc([N+](=O)[O-])c3nonc23)C1 (stereo unspecified),-9,57*,-1,-8,57*,RORg DNA counter=2.5*
CCN(CC)c1ccc(C=C2C(=O)N(C)C(=S)N(C)C2=O)o1,2,35*,-3,-7,15,
C=C(C)c1cccc(C(C)(C)NC(=O)NC2CN3CCC2CC3)c1 (stereo unspecified),3,38*,0,-1,46*,
CCOc1ccc2nc(N=Nc3c(O)[nH]c(=S)[nH]c3=O)sc2c1,-4,25*,-5,3,36*,RORg DNA counter=i
O=C(CN1CCOCC1)c1cccc2ccccc12,-7,7,0,-4,.,
C[C@]12CCC(=O)C=C1C=CC1C2CC[C@@]2(C)C1CC[C@@]2(O)CCC(=O)O (stereo partly specified),.,0,.,.,.,
CCC(=O)O[C@H]1CCC2C3CCC4=CC(=O)CC[C@]4(C)C3CC[C@@]21C (stereo partly specified),.,1,.,.,.,
CCCCCn1c(=O)c(C(=O)Nc2ccccc2Cl)c(O)c2ccccc21,-4,76*,-1,-4,33*,RORg DNA counter=i
CCN(CC)c1ccc(/C=C2\C(=O)NC(=S)N(c3ccc(OC)cc3OC)C2=O)o1,-10,.,.,1,.,
CCOc1ccc2nc(N=Nc3c(O)[nH]c(=O)[nH]c3=O)sc2c1,-3,25*,-7,-5,16,
SMILES,PKA-R1A activ,Rev-erbA mod,PG9 Ab binder,PKA-R2B act,Rev-erbA confirm,others
CCN1C(=O)C(=C2C=C(C)N(Cc3ccco3)C(C)=C2)C(=O)N(CC)C1=S,3,2,20*,-15,.,PG9 binder conf=22*;PGV04 Ab binding=27*
C=C[C@H]1CN2CC[C@H]1C[C@@H]2[C@@H](OC(=O)OCC)c1ccnc2ccc(OC)cc12,.,-5,.,.,.,
Cc1cc(C)cc(N2C(=O)/C(=C\c3ccc(N4CCN(C)CC4)o3)C(=O)NC2=S)c1,.,17*,-6,.,11,
O=[N+]([O-])c1ccc(NC2CCCC2)c2ccncc12,-4,.,.,4,.,
Nc1c2c(nc3ccccc13)CCN(Cc1ccccc1)C2,4,32*,-1,4,34*,RORg DNA counter=>40
CN1C(=O)C(=Cc2ccc(N3CCCCC3)o2)C(=O)N(C)C1=S,-9,40*,-4,-2,47*,RORg DNA counter=>40
CC(=O)OCC1=C(C(=O)O)N2C(=O)[C@@H](NC(=O)CCCC(N)C(=O)O)C2SC1 (stereo partly specified),.,8,.,.,.,
C#CCN1CC(=O)N(COC(=O)C2C(C=C(C)C)C2(C)C)C1=O (stereo unspecified),.,12,.,.,.,
Cc1c(N=Nc2c(O)[nH]c(=S)[nH]c2=O)c(=O)n(-c2ccccc2)n1C,14,1,-9,4,.,
C[C@@H]1CC[C@H]2[C@@H](C)C(=O)O[C@@H]3OC4(C)CC[C@@H]1[C@]32OO4,.,-6,.,.,.,
CN1C(=O)C(=Cc2ccc(SC3CCCCC3)o2)C(=O)N(C)C1=O,6,-4,-2,-4,.,
O=C(O)c1cccc(N=Nc2c(O)[nH]c(=O)[nH]c2=O)c1,-13,-4,-2,-3,.,
CC(=O)[O][Hg][c]1ccccc1,.,-4,.,.,.,
CCCCn1c(=O)c(C(=O)Nc2ccccc2C)c(O)c2ccccc21,3,.,.,-9,.,
CC(=O)NC1CCSC1=O (stereo unspecified),.,-6,.,.,.,
Cc1c(C(=O)c2cccc3ccccc23)c2cccc3c2n1[C@H](CN1CCOCC1)CO3,1,27*,-3,-5,16*,

# Screening results deposited in PubChem by several laboratories.
